Measured values published in PubChem BioAssay (NCI).
About 79,000 compounds went through this panel and 15% of them were active in at least one assay; those are over-represented in the sample as a whole. Values without a mark were called inactive. The source made the active and inactive calls. Rule as the data show it: active = growth inhibition above about 70%; inactive = the rest.

Assay: NCI Yeast Anticancer Drug Screen. Data for the wt2 strain (AID 169);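 also: 0% = growth of vehicle-treated yeast cultures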
Details: S. cerevisiae wt2 strain growth inhibition, stronger effect = higher value
Method: Growth inhibition of yeast strains with defined genetic alterations is measured as a screen for potential anti-cancer activity. Selected strains with alterations in DNA damage repair or cell cycle control were exposed to compounds and growth inhibition was measured relative to vehicle treated controls. The strain used in this assay is wt2

For `O=Nn1c2ccccc2c2ccccc21`, the growth inhibition (at 1.2 µM) was -46%, the growth inhibition (at 3.7 µM) was -34% and the growth inhibition (at 11.0 µM) was -28%. The growth inhibition (at 33.0 µM) was -15% and the growth inhibition (at 100.0 µM) was 62%.
In the case of `CCN(CC)CC(O)c1cc(-c2ccc(Cl)cc2)nc2c(-c3ccccc3)cccc12` (stereo not given), the growth inhibition (at 1.2 µM) is reported as -2%, the growth inhibition (at 3.7 µM) is reported as -4% and the growth inhibition (at 11.0 µM) is reported as 99% (active). The growth inhibition (at 33.0 µM) was 98% (active) and the growth inhibition (at 100.0 µM) was 94% (active).
With `CC(C)(C)c1ccc(O)c(C(c2ccc([N+](=O)[O-])cc2)c2cc(C(C)(C)C)ccc2O)c1` the growth inhibition (at 1.2 µM) was -16%, the growth inhibition (at 3.7 µM) was -19% and the growth inhibition (at 11.0 µM) was 46%. For the same compound, the growth inhibition (at 33.0 µM) was 81% (active) and the growth inhibition (at 100.0 µM) was 83% (active).
Compound `COc1ccc(/C=C2\SC(=S)N(C=C3C(=O)NC(=S)NC3=O)C2=O)cc1OC` has a growth inhibition (at 1.2 µM) of 1%, a growth inhibition (at 3.7 µM) of 7% and a growth inhibition (at 11.0 µM) of 52%. The growth inhibition (at 33.0 µM) was 92% (active) and the growth inhibition (at 100.0 µM) was 95% (active).
In the case of `CN=C(N)N/N=C(\C)c1ccc2oc3ccc(/C(C)=N/NC(N)=NC)cc3c2c1`, the growth inhibition (at 1.2 µM) is reported as -4%, the growth inhibition (at 3.7 µM) is reported as 2% and the growth inhibition (at 11.0 µM) is reported as 95% (active). For the same compound, the growth inhibition (at 33.0 µM) was 98% (active) and the growth inhibition (at 100.0 µM) was 98% (active).
For `C/C(=N\NC(=S)NC1CCCC1)c1ccccn1`, the growth inhibition (at 1.2 µM) was -3%, the growth inhibition (at 3.7 µM) was 71% (active) and the growth inhibition (at 11.0 µM) was 99% (active). For the same compound, the growth inhibition (at 33.0 µM) was 99% (active) and the growth inhibition (at 100.0 µM) was 99% (active).
Work on `Oc1ccc(C=Nc2ccccc2O)cc1` yielded a growth inhibition (at 1.2 µM) of 25%, a growth inhibition (at 3.7 µM) of 30% and a growth inhibition (at 11.0 µM) of 33%. The growth inhibition (at 33.0 µM) was 43% and the growth inhibition (at 100.0 µM) was 65%.
Compound `N#C/C(=C/c1c(Cl)cccc1Cl)C(N)=O` has a growth inhibition (at 1.2 µM) of -16%, a growth inhibition (at 3.7 µM) of -2% and a growth inhibition (at 11.0 µM) of -2%. For the same compound, the growth inhibition (at 33.0 µM) was 58% and the growth inhibition (at 100.0 µM) was 96% (active).
